From PubChem BioAssay come the findings set out here.

Experiment [1] relates to Human papillomavirus type 1a protein E7 (residues 44-93). Put plainly: HPV1a E7 fragment binders on microarrays, primary screen, biochemical, small-molecule microarray, residues 44-93, 635 nm fluorescence (AID 1108).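 Further: E7 fragment applied at 1 µg/mL in TBST for 1 h at 4 C; score combines spot fluorescence with its signal to noise ratio.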 The following applies: small-molecule microarray binding, fluorescence 635 nm; higher = more signal.
Experiment [2] is described as follows: modulators of HCV replicon luciferase signal, primary screen, HCV replication inhibitor project, Huh7 cells, luciferase reporter (AID 1109).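 Further: huh7 hepatoma cells harbouring a luciferase neomycin HCV replicon reporter; luciferase luminescence as measure of HCV replicon replication; test concentration not given here.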 The conditions noted are these: 48 h, higher = more signal. For orientation: A replicon is a self-replicating genome or part of one, used to study replication in cells.
Experiment [3] has as its target Left-right determination factor 2 (Homo sapiens) (UniProt O00292). Put plainly: LEFTY2 binders on small-molecule microarrays, primary screen, biochemical, small-molecule microarray, 635 nm fluorescence scan (AID 1110). The following applies: LEFTY2 binding, higher = more signal.
For experiment [4], the target named is Calmodulin-1 (Homo sapiens) (UniProt P0DP23). Put plainly: CALM1 binders on microarrays, EGTA buffer, profiling panel, biochemical, small-molecule microarray, Cy5-labelled CALM1 (AID 1111).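 Further: labelled calmodulin applied in Tris saline Tween buffer holding calcium plus EGTA and DTT.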 The conditions noted are these: Cy5-CALM1 binding fluorescence, higher = more signal.
The target is the same in experiment [5]. Put plainly: calcium-bound CALM1 binders on microarrays, profiling panel, artefact control for SMM control-protein annotation, biochemical, small-molecule microarray, Cy5-labelled CALM1, plus calcium (AID 1112).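 Further: score merges spot fluorescence with signal to noise from triplicate slides.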 The conditions noted are these: Cy5-CALM1 binding fluorescence, higher = more signal.
A short description of experiment [6]: small-molecule microarray binders of probe aWnt5a, primary screen, biochemical, biotinylated probe, 635/667 nm fluorescence (AID 1113).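 Further: score merges 667 nm fluorescence intensity with signal-to-noise per printed feature.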 The following applies: higher = more signal.
Experiment [7] can be described thus: small-molecule microarray binders of probe aShh, primary screen, biochemical, biotinylated probe, 635/667 nm fluorescence (AID 1114).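 Further: probe is biotin-labelled aShh protein from a stem cell growth factor screen; measures binding of labelled protein to compounds printed on the slide; score merges feature fluorescence at 667 nm with signal-to-noise.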 The following applies: higher = more signal.
A short description of experiment [8]: small-molecule microarray binders of probe aNog, primary screen, biochemical, biotinylated probe, 635/667 nm fluorescence (AID 1115).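 Further: probe is biotinylated aNog protein used at 0.15 µg/mL for 1 h at 4 C; z-score combines 667 nm fluorescence of each spot with its signal to noise.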 The following applies: higher = more signal.
For experiment [9], the target named is Torsin-1A-interacting protein 1 (Homo sapiens) (UniProt Q5JTV8). Put plainly: LAP1 binders from COS7 cell lysate, primary screen, small-molecule microarray, 635/667 nm fluorescence (AID 1116). The following applies: COS7-hLAP1 lysate binding, 635 nm fluorescence, higher = more signal.
Torsin-1A-interacting protein 1 (Homo sapiens), sequence (Q5JTV8 whole entry, looked up): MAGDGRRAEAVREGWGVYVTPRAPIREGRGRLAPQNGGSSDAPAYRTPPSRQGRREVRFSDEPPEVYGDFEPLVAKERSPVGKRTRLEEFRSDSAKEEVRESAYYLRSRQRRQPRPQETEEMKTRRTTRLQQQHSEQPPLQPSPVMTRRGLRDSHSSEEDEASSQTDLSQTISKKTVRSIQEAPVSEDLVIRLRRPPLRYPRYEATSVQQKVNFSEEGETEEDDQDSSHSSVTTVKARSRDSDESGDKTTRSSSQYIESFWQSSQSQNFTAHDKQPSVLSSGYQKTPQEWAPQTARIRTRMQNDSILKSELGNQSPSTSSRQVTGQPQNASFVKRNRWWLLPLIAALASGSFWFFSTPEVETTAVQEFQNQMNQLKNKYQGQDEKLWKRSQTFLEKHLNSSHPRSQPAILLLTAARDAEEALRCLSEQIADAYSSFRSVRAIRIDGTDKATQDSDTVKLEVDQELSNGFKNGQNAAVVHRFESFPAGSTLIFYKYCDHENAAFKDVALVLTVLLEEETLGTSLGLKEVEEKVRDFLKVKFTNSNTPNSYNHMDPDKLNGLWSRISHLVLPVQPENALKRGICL
Experiment [10] has as its target Alpha-bungarotoxin (Bungarus multicinctus) (UniProt P60615). Put plainly: alpha-bungarotoxin binders on microarray, profiling panel, artefact control for SMM control protein annotation, biochemical, small-molecule microarray, Alexa647 label, 635/667 nm fluorescence (AID 1117). The following applies: alpha-BTX-A647 binding fluorescence, higher = more signal.

Alpha-bungarotoxin (Bungarus multicinctus), sequence (P60615 whole entry, looked up): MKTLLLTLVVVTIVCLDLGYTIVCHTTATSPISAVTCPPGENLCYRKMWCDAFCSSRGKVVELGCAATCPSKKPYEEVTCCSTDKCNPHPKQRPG
Left-right determination factor 2 (Homo sapiens), sequence (O00292 whole entry, looked up): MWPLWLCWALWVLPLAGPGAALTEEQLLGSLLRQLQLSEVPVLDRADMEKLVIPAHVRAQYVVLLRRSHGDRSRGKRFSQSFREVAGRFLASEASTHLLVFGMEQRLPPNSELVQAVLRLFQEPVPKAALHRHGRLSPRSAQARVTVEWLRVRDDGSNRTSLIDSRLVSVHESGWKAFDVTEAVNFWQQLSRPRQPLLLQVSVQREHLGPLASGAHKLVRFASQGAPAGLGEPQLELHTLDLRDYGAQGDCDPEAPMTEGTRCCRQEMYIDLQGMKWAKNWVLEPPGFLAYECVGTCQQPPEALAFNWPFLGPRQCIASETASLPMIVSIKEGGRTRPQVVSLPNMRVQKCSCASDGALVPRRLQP

Take `CC[C@@H]1C=C(C(=O)O)[C@H](c2ccc(C#N)cc2)N1S(=O)(=O)c1ccc(C)cc1`: the composite z-score is 0.458 in experiment [1]; 0.635 in experiment [3]; 1.45 in experiment [4]; -0.0241 in experiment [5]; 0.0136 in experiment [6]; -0.0324 in experiment [7]. Moreover, the composite z-score was determined as 0.598 in experiment [8], 2.47 in experiment [9] and 0.62 in experiment [10]. This compound showed a z-score in experiment [2] of -0.651.
For `Cc1ccc(S[C@]2(C(=O)NCc3ccccc3)CC(=O)N(C3CCCCC3)[C@@H]2c2ccc(CO)cc2I)cc1`, the composite z-score was 1.23 in [1]; -0.364 in [3]; 0.699 in experiment [4]; -0.267 in experiment [5]; 0.205 in experiment [6]; -0.0324 in experiment [7]. Also, the composite z-score was -0.18 in experiment [8], 0.759 in [9] and 0.604 in [10]. The compound also returned a z-score in [2] of -2.75.
For `COc1cc2c(cc1O)C(C1CC1)N(Cc1cccc(OC(F)(F)F)c1)CC2` (stereo not given), the composite z-score in experiment [1] was -1.05; in [3], -0.116; in experiment [4] it was -1.67; in [5], -0.453; in experiment [6] it was -0.062; in [7], -0.0793. Besides, the composite z-score was -0.147 in [8], 0.108 in [9] and -0.41 in [10]. In experiment [2], this compound displayed a z-score of -2.75.
In the case of `O=C1C2C=CC(C(O)c3cccc(O)c3)N(Nc3ccc([N+](=O)[O-])cc3)C2C(=O)N1c1ccccc1` (stereo not given), the composite z-score is 0.939 in [1]; 0.183 in [3]; 0.0968 in experiment [4]; 0.219 in experiment [5]; -0.0462 in [6]; 0.0022 in [7]. In addition, the composite z-score in [8] is -0.163; in experiment [9], 0.26; in experiment [10], 1.13. The same compound gave a z-score in [2] of -0.278.
As for `CC(=O)N1CC2(CC2)CC1c1ccccc1` (stereo not given), the composite z-score in experiment [1] is 0.753; in [3], 0.171; in experiment [4], 0.107; in [5], 0.0916; in experiment [6] it was 1.19; in experiment [7], -0.227. Further, the composite z-score in [8] was 2.15; in [9], 0.791; in experiment [10], -0.217. In experiment [2], this compound yielded a z-score of 0.677.
In the case of `[N-]=[N+]=Nc1ccccc1C[C@]1(C(=O)N2CCOCC2)COC(c2ccc(OCCCO)cc2)=N1`, the composite z-score in [1] was 1.41; in [3], -0.253; in [4], 0.201; in experiment [5], -0.554; in experiment [6], 0.0317; in [7], 0.14. In addition, the composite z-score in [8] is -0.527; in experiment [9] it was 1.08; in experiment [10], 0.664. Moreover, in [2], the z-score was -1.72.
Take `CCOC(=O)[C@@H]1CCCCN1C(=O)C(=O)OC`: the composite z-score in experiment [1] was 0.5; in experiment [3], 0.449; in [4], -0.499; in experiment [5], -0.305; in experiment [6], -0.0684; in experiment [7], -0.0904. Also, the composite z-score in experiment [8] is -0.158; in [9], -0.274; in [10] it was 0.154. Further, the z-score in experiment [2] is -0.583.
Turning to `CCCC=C(CCC)[C@@H](NS(=O)(=O)CC12CCC(CC1=O)C2(C)C)c1ccc(C(=O)OC)cc1` (stereo not given in full), the composite z-score in [1] is 1.33; in experiment [3] it was 0.306; in experiment [4] it was -0.057; in experiment [5], -0.654; in experiment [6] it was -0.165; in [7] it was -0.373. Also, the figures for the composite z-score in experiment [8], in [9] and in [10] were -0.289, 0.159 and -0.362, respectively. In [2], the z-score is -0.197.
Take `COC(=O)c1c(CC[C@@H](CO)NC(=O)N2CCC[C@H]2Cn2cc(C3(O)CCCCC3)nn2)oc(C(C)=O)c1C(=O)OC`: the composite z-score in [1] is 1.33; in experiment [3], 0.562; in [4], 0.624; in experiment [5], -0.712; in experiment [6], -0.275; in experiment [7] it was -0.0709. Besides, the figures for the composite z-score in [8], in experiment [9] and in experiment [10] were 0.189, 0.416 and 0.966, respectively. Further, the z-score in [2] was -0.172.
Regarding `O=C(Cc1ccccc1)[C@H]1C2C=CCCC(c3ccccc3)=C2CN1Cc1ccccc1` (stereo not given in full), the composite z-score was -0.75 in experiment [1]; 0.174 in [3]; -0.185 in [4]; -0.354 in experiment [5]; -0.0566 in experiment [6]; -0.124 in experiment [7]. The composite z-score is 0.0326 in experiment [8], 0.163 in experiment [9] and -0.0051 in experiment [10]. In experiment [2], this compound had a z-score of -0.576.
For the compound `C=CCNC(=O)[C@H]1[C@@H]2C(=O)O[C@@H](c3ccccc3)[C@@H](c3ccccc3)N2[C@@H](c2ccccc2OCCO)[C@]12C(=O)N(C(=O)OCCOC)c1ccc(C#CC3(O)CCCCCC3)cc12`, the composite z-score in experiment [1] is 1.25; in experiment [3], 0.371; in [4] it was 1.09; in experiment [5], 0.647; in experiment [6] it was -0.0239; in experiment [7], 0.176. Besides, the composite z-score in experiment [8] is -0.168; in experiment [9], 1.22; in experiment [10] it was 0.996. Moreover, the z-score in experiment [2] is -2.88.
For the compound `NCCCCCNC(=O)[C@@H]1C[C@@H]2C(=O)N[C@@H](CCCCN)C(=O)N2[C@@H]1c1ccc(O)cc1`, the composite z-score in experiment [1] was 1.37; in [3] it was 1.15; in [4], 1.44; in experiment [5], 0.325; in [6], -0.0286; in experiment [7] it was 0.246. Moreover, the composite z-score is -0.103 in experiment [8], 1.51 in experiment [9] and 1.2 in [10]. The z-score in [2] is -1.48.
Take `C=C(COC)/C(=C/C[C@H](OC(=O)c1ccncc1)c1ccc(CO)o1)c1cnc2ccccc2c1`: the composite z-score was 1.38 in [1]; 0.321 in experiment [3]; -0.0747 in experiment [4]; -0.91 in [5]; -0.0758 in experiment [6]; 0.337 in experiment [7]. In addition, the composite z-score was -0.12 in [8], 0.865 in experiment [9] and 1.91 in [10]. In addition, in [2], the z-score was -0.403.
For `COc1ccc(CCNC(=O)[C@@]2(Sc3ccc(C)cc3)CC(=O)N(Cc3ccccc3C(F)(F)F)[C@@H]2c2ccc(CO)cc2I)cc1`, the composite z-score was 0.497 in experiment [1]; -1.5 in [3]; 0.138 in experiment [4]; 0.14 in experiment [5]; -0.0792 in experiment [6]; -0.0849 in experiment [7]. Further, the composite z-score was determined as 0.924 in [8], 0.357 in [9] and 1.73 in experiment [10]. In experiment [2], the z-score is -2.42.
Take `O=C(O)[C@@H]1[C@@H]2C(=O)N(c3ccccc3)C(=O)[C@@H]2C[C@@H]1Sc1ccccc1`: the composite z-score in [1] was -0.933; in experiment [3], -0.603; in experiment [4] it was 0.172; in experiment [5] it was 0.474; in experiment [6], 0.0676; in experiment [7], 0.328. Also, the composite z-score is -0.0554 in experiment [8], 0.351 in experiment [9] and -0.909 in experiment [10]. Also, the z-score in experiment [2] was 0.0105.
As to `CC1CC/C=C\[C@H]2OC34C=CCN(C(C)(C)C)C(=O)[C@H]3N(CCCCCO)C(=O)[C@@H]4C2C(=O)O1` (stereo not given in full), the composite z-score was -1.33 in experiment [1]; -0.464 in experiment [3]; -0.835 in experiment [4]; -0.517 in experiment [5]; -0.199 in experiment [6]; -0.283 in [7]. For the same compound, the composite z-score in experiment [8] is -0.0105; in experiment [9], -0.348; in [10] it was -1.25. Moreover, the z-score in experiment [2] amounted to 0.095.
